We go through 16 sequences from the OligoGym collection.
Further: reference of the scale not given here.

The assay concerns the target CIRBP. Nature of the assay: pooled miR-30 sensor sort-seq; sequence = guide strand. The note with it: shRNA.
The sequence ATCCTTAGCGTCGTCAATGTTC had a sensor-assay potency score (higher = more potent) of -1.29. The result for TGAGAAGACCTGCTCCAGCGAC reads -1.23; that for ACTGTCGTAACTGTCTCTGTAG, -0.226; that for TTTCACAACCACCACTTCAGAG, -0.729. Take TAGTAGTCTCTGGAGCCTCCGT: the sensor-assay potency score (higher = more potent) was -1.12.

TCAGAGATCTGTCCGTACTTTG yielded a sensor-assay potency score (higher = more potent) of -1.1. TAACTGTCTCTGTAGGACCCGC: the sensor-assay potency score (higher = more potent) is -0.935.

As to TACTTTGAGAAGACCTGCTCCA, the sensor-assay potency score (higher = more potent) is 0.53. The same measure for TAGCCACCACTCTGACTCCGGC: -0.921; for TATAGTAGTCTCTGGAGCCTCC: -0.259.

TTCAGAGATCTGTCCGTACTTT: the sensor-assay potency score (higher = more potent) came out at 0.15. In turn, TTAGCGTCGTCAATGTTCTCAA yielded a sensor-assay potency score (higher = more potent) of -0.0271. Sequence TGTCTTTCACAACCACCACTTC came in with a sensor-assay potency score (higher = more potent) of -0.854. TCCGTACTTTGAGAAGACCTGC showed a sensor-assay potency score (higher = more potent) of -0.634. The same measure for TTGCCTGCCTGGTCTACTCGGA: -0.263. Turning to TAGCGTCGTCAATGTTCTCAAA, the sensor-assay potency score (higher = more potent) was -1.03.
